From PubChem BioAssay
NALP1 yeast inh: NALP1 inflammasome inhibitors in reconstituted yeast, colorimetric, S. cerevisiae, triplicate retest. 0.61% of 280,000 active. inhibition, % at 10 µM. AID 2071, 2009. S. cerevisiae NALP1/ASC/caspase-1 growth, X-gal OD620, 72 h; in the data active = inhibition mostly above about 24%, no sharp cut-off; inactive = mostly below about 32%
TIM10 inh: growth inhibitors of isogenic TIM10 control yeast, primary screen, counter-screen for tim10-1 yeast inhibitor project, luminescence, uHTS; inhibition, % at 10 µM; S. cerevisiae TIM10 strain growth, BacTiter-Glo luminescence, 24 h; 1.4% of 330,000 active;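 active = inhibition of 40% or more at the single tested concentration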;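 note: wild-type TIM10 isogenic control strain grown at permissive 25 °C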
NLRP3 yeast inh: NALP3 inflammasome inhibitors in reconstituted yeast, primary screen, luminescence, uHTS; inhibition, % at 10 µM; 0.39% of 330,000 active; Yeast reconstituted NLRP3/ASC/caspase-1, beta-gal luminescence, 24 h;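 active = inhibition of 50% or more; inactive = inhibition below 50%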;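 note: plate controls were induced DMSO wells for no effect and uninduced yeast grown without galactose for full effect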
SKKanGAS inh: S. pyogenes SKKanGAS growth inhibitors in kanamycin, primary screen, streptokinase expression inhibitor project, SKKanGAS strain, BacTiter-Glo luminescence. 6 h. inhibition, % at 7.5 µM. 1.3% of 300,000 active. AID 1662, 2009;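 active = mean replicate score, as percent of positive control median, at least 50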;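 note: strain carries kanamycin resistance gene driven by streptokinase promoter and grows in 40 µg/ml kanamycin; loss of luminescence reflects streptokinase promoter inhibition or plain growth inhibition; 0% = median of DMSO wells and 100% = positive control at its reference dose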
tim23-1 inh: growth inhibitors of tim23-1 mutant yeast, primary screen, luminescence, uHTS | S. cerevisiae tim23-1 growth, BacTiter-Glo luminescence, 24 h | inhibition, % at 20 µM | 1.3% of 330,000 active;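 active = growth inhibition of the mutant yeast at or above 50%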;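 note: temperature-sensitive mutant grown at 25 °C; plate controls were DMSO-treated mutant yeast for no effect and medium wells lacking yeast for full effect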
tim10-1 inh: growth inhibitors of tim10-1 mutant yeast, primary screen, luminescence, uHTS; S. cerevisiae tim10-1 ts strain growth, BacTiter-Glo, 24 h; 2.2% of 330,000 active; inhibition, % at 20 µM; AID 463190, 2010;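 active = inhibition of at least 40%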;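 note: mutant grown at 25 °C; 0% = DMSO wells with yeast and 100% = wells holding no yeast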
tim10-1 conf: growth inhibitors of tim10-1 mutant yeast, confirmation, single concentration, luminescence, S. cerevisiae. 56% of 7,400 active. inhibition, % at 20 µM. S. cerevisiae tim10-1 ts strain growth, BacTiter-Glo, 24 h. shares compounds with tim10-1 inh;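 active = inhibition of yeast growth at or above a set limit in either of two repeat tests at 20 µM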;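 note: tim10-1 mutant grown at permissive 25 °C to find synthetic lethal compounds; 0% = DMSO yeast wells and 100% = medium wells without yeast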
* marks the source's active call; other numbers are inactive results; / = not tested or not shown. In the library only some 4.9% were active in any assay of this set; here they are far more common.

SMILES	NALP1 yeast inh	TIM10 inh	NLRP3 yeast inh	SKKanGAS inh	tim23-1 inh	tim10-1 inh	tim10-1 conf
Cc1ccc2c(c1)-c1c(ssc1=S)C(C)(C)N2C(=O)CSC1=NCCS1	26.0	28.7	24.7	-2.0	33.5	43.4*	38.4*
O=C(NC12CC3CC(CC(C3)C1)C2)c1ccc(-c2ccc(Cl)cc2)o1	16.9	31.2	6.7	24.2	14.1	26.6	/
COc1ccc(N2CCN(C(=O)CSc3nnc(-c4cc5ccccc5cc4O)n3C)CC2)cc1	-1.3	22.4	4.6	-3.4	32.7	45.3*	18.8
COc1ccc(C(=O)N2CCCC(CO)(Cc3ccccc3C)C2)o1 (stereo not given)	15.1	8.7	4.5	2.1	19.3	47.8*	24.6
COCCNC(=O)C12CC3CC(CC(Cl)(C3)C1)C2	7.5	-13.3	28.4	-0.5	6.8	2.7	/
O=S(=O)(c1ccc(Cl)cc1)N1CCC2(CC1)OCCN2S(=O)(=O)c1cccs1	/	-3.2	2.2	6.8	26.7	48.4*	28.7*
COCCN(C(=O)Cn1c(C(F)(F)F)nc2ccccc21)c1c(N)n(Cc2ccccc2)c(=O)[nH]c1=O	9.8	3.1	0.5	-3.5	15.5	11.1	/
CCC(C)c1ccc(NC(=S)Nc2ccc(OC)cc2C)cc1 (stereo not given)	15.7	31.6	26.7	-12.8	45.2	45.5*	36.0*
Cc1cccc(-c2nc3ccccc3c(=O)[nH]2)c1	10.7	27.6	16.6	-0.2	10.7	16.3	/
Cc1ccnc(Nc2nc(-c3ccc(F)cc3)cs2)c1	19.0	31.3	19.7	0.8	47.2	41.8*	14.2
O=C(CN1C(=O)NC2(CCCC2)C1=O)Nc1nc2c(F)cc(F)cc2s1	/	-1.4	11.1	2.8	1.5	3.1	/
COCCNC(=O)c1cc2c(=O)[nH]c3ccccc3c2s1	-4.0	-7.3	-3.4	-3.6	-3.1	14.8	/
Cc1ccc(C)c(CSc2nnc([C@@H](N)C(C)C)o2)c1	10.8	19.3	5.9	-10.6	35.4	44.6*	49.1*
CCCC(=O)N(CCN1CCOCC1)c1nc2c(C)ccc(C)c2s1	17.5	4.6	11.2	-6.2	29.1	42.3*	-4.0
CCOC(=O)c1c(NC(=O)CSc2nnc(-c3ccco3)o2)sc(C)c1C	4.3	22.1	18.1	-2.9	23.9	41.5*	16.8
CCOC(=O)C1(CCCc2ccccc2)CCN(Cc2nccn2CC)CC1	11.9	26.1	26.9	-6.5	17.9	41.4*	29.5
CC(C)(C)c1nn(-c2ccccc2)c2[nH]c(=O)c(CNCc3ccc4c(c3)OCO4)cc12	26.1	28.2	16.9	-4.3	33.3	44.0*	32.0*
CC1O[C@@H](OC2C(O)C(O)C(CO)O[C@H]2OC2C[C@]3(C)C(CC(O)C4[C@@H]([C@]5(C)CC[C@@H](C(C)(C)O)O5)CC[C@]43C)[C@@]3(C)CCC(O)C(C)(C)C23)C(O)C(O)C1O (stereo not given in full)	/	2.9	19.8	/	-8.6	-9.4	/
Cc1cc(C)c2nc(N3CCCN(C(=O)c4ccco4)CC3)c(C#N)cc2c1	-22.2	23.1	6.5	-0.7	37.1	47.1*	32.2*
CCc1c(C)nc(SCC(=O)NNC(=O)c2ccco2)[nH]c1=O	-2.6	-0.5	9.9	9.3	10.2	15.9	/
CCn1c(C)nc([N+](=O)[O-])c1Sc1ccc(F)cc1	24.1	25.6	-4.4	-7.7	15.3	25.6	/
CC(C)(C)c1ccc(OCCOc2ccc(C(C)(C)C)cc2NC=O)c(NC=O)c1	16.9	21.6	5.0	30.3	43.4	46.9*	20.2
Cc1cccc(Nc2nc(N)nc(CN3CCN(C)CC3)n2)c1	21.4	-7.3	5.8	-1.2	14.4	5.9	/
